Shiga toxin inh: inhibitors of Shiga toxin in Vero cells | 290,000 compounds, 9.2% hits | inhibition, % at 38.7 µM | Vero cells, Shiga toxin protein synthesis inhibition reporter; in the data active = inhibition mostly above about 28%, no sharp cut-off; inactive = mostly below about 43%; note: 0% is about no effect
Giardia FBPA inh: Giardia lamblia aldolase inhibition; A8B2U2; purified Giardia FBPA; Potency, µM (doses to about 59.6 µM), without a hit: top-dose activity, negative = inhibition, actives largely listed as inhibitors; 290,000 compounds, 0.71% hits; AID 2451; note: potency is the fitted concentration of half-maximal effect; % is set by controls: 0 for no effect and ±100 for the full control effect; nearly all actives have a fitted effect of over 55% in size
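40 nM FBPA preincubated 10 min at RT with compound (up to 57.5 uM final), then substrate plus GAPDH/TPI/NAD/arsenate coupling and diaphorase/resazurin added. Fluorescence read after 20 min at RT, 525/598 nm.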
LmPK inh: LmPK (Leishmania mexicana) enzyme inhibition; Q27686; purified LmPK, Kinase-Glo ATP luminescence, 1 h; Potency, µM (highest dose often 57.5 µM), without a hit: at the highest dose activity change, negative = inhibition, hits mostly inhibitors; 290,000 compounds, 0.37% hits; AID 1721; note: potency is the fitted concentration of half-maximal effect; % is set by controls: 0 for no effect and ±100 for the full control effect
Target sequence (Q27686 whole entry, looked up): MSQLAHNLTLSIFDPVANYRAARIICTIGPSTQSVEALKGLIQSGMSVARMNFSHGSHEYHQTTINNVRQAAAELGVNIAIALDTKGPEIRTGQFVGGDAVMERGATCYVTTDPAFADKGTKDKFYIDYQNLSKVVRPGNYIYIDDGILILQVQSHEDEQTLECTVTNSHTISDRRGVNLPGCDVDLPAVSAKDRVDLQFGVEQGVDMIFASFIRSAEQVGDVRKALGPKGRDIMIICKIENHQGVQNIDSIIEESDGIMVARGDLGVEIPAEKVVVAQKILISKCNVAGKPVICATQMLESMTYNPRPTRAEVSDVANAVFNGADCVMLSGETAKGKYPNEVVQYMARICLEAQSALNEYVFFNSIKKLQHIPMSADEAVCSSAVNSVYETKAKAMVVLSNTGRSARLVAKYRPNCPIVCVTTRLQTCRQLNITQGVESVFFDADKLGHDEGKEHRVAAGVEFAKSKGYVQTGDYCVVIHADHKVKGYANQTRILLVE
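Purified LmPK (0.1 nM) with 0.5 mM PEP and 0.1 mM ADP in imidazole buffer pH 7.2 with MgCl2/KCl, 1 h at room temperature. ATP formed was read by luciferase luminescence and normalized to no-enzyme and uninhibited controls.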
Cycloheximide cs: affects cycloheximide protein synthesis inhibition readout, counter-screen. cell reporter, cycloheximide protein synthesis inhibition counterscreen. max response, %. 300,000 compounds, 12% hits. AID 2314; in the data active = max response mostly above about 13%, no sharp cut-off; inactive = mostly below about 14%; note: read at 38.3 µM for the half of the compounds with a filed dose; 0% is about no effect
NS1 inh: influenza NS1 inhibition; Potency, µM (series often up to 46.1 µM), for inactives: at the highest dose activity, positive = more growth; 270,000 compounds, 0.4% hits; calls by dose curve; note: potency is the fitted concentration of half-maximal effect; actives are rising curves; nearly all actives have a fitted effect of over 50% in size
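Recovery from NS1-induced slow growth read by OD600 in budding yeast switched to galactose assay medium (pH 6.0, -URA) at 1:100 dilution. Compound 23 nl per well; the matching strain lacking NS1 serves as control.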
Flu NS1 inh: validation of influenza NS1 protein function inhibitors; shares compounds with NS1 inh; influenza NS1 function cell assay, 15-point titration; 1,400 tested, under 10 active; AID 492980; activity change, negative = inhibition, % at 32.9 µM; calls by dose curve; note: 0% is about no effect
Flu PR8 replic: influenza NS1 inhibitors: inhibition of influenza A/PR/8/34 replication | MDCK infected influenza A/PR/8/34, virus titer TCID50; hits give low values | shares compounds with NS1 inh | AID 504647 | virus titer (log TCID50), log10 TCID50 at 5 µM | 95 compounds, 30% hits; call rule not given here
* hit, by the source's call; ? = inconclusive; nt = not tested or not shown; [ ] = dose if it differs, or a comment. In the library only some 14% were active in any assay of this set; here they are far more common. Unless noted, calls come from the whole dose curve; as a rule, active = well fitted curve in the direction sought with a large enough effect; inconclusive = small, poorly fitted or top-dose-only effect, or another doubt; inactive = no such curve, though single readings can be large; an effect the other way counts as inactive or inconclusive.

SMILES | Shiga toxin inh | Giardia FBPA inh | LmPK inh | Cycloheximide cs | NS1 inh | Flu NS1 inh | others
CCOC(=O)c1c(-c2ccco2)csc1N | 3.5 | ? | 2.6% | 8.5 | 1.26µM* | ?
CCC1=C(C[C@H]2NCCc3ccccc32)C[C@@H]2c3cc(OC)c(OC)cc3CCN2C1 | nt | nt | nt | nt | -0.9% | nt
CCc1ccc(NC(=O)C(C)OC(=O)c2cccc(S(=O)(=O)N3CCc4ccccc4C3)c2)cc1 (centres undefined) | 17.9 | -1.4% | 1.1% | 6.4 | 14.1µM* | -19.2
O=C(CSc1nc2ccccc2c(=O)n1-c1ccc(F)cc1F)Nc1ccc2c(c1)CCC2 | 80.2* | -3.5% | 3.7% | 59.0* | 12.6µM* | 2.3
CN(Cc1ccco1)c1ncnc2ccc(-c3ccccc3C(F)(F)F)cc12 | nt | 0.1% | nt | nt | nt | nt
O=[N+]([O-])c1nn(-c2ccc(Cl)cc2)n(O)c1=NCc1ccncc1 | 36.5 | -1.9% | -5.0% | 17.0 | -9.5% | nt
CCN(CC)CCCCn1c(-c2ccccc2)nc2c(NCCOC)nc(C)nc21 | nt | 4.1% | nt | nt | nt | nt
CC(C)[C@@H](CC(=O)N[C@@H]1CCNC[C@H]1C(=O)N[C@H](CC(=O)N[C@@H](CCC(=O)O)CC(=O)O)Cc1c[nH]c2ccccc12)NC(=O)C[C@H](Cc1c[nH]c2ccccc12)NC(=O)[C@@H]1CNCC[C@H]1N | nt | -24.4% | nt | nt | nt | nt
COc1ccc2nc(SCC(=O)Nc3ccccc3)[nH]c2c1 | 46.9 | -9.1% | 6.6% | 8.0 | ? | -16.5
C[C@]12C=CC(=O)C=C1CCC1C2=CC[C@]2(C)[C@@H](C(=O)CN3CCN(c4cc(N5CCCC5)nc(N5CCCC5)n4)CC3)CC[C@@H]12 (some centres undefined) | nt | -5.9% | nt | nt | 35.5µM* | ?
COC(=O)CNC(=O)C1(CC(C)C)C=CCN1C(C)=O (centres undefined) | nt | 0.0% | nt | nt | nt | nt
COc1cc2nc(SCC(=O)NCCc3ccccc3)n(Cc3ccco3)c(=O)c2cc1OC | 39.9 | -5.4% | -2.5% | -1.6 | 2.51µM* | -2.6
COc1ccc(-c2ccc(-c3nc4c(c(=O)[nH]c(=O)n4Cc4ccccc4)n3C)o2)c([N+](=O)[O-])c1 | -5.6 | ? | 3.9% | -1.8 | 3.55µM* | -11.1
N#C/C(=C/c1ccc(N2CCCCC2)o1)C(=O)Nc1ccc2ccccc2c1 | 87.6* | -2.9% | -3.4% | 39.8* | 11.2µM* | 1.5
COc1ccc(CN2CCN(S(=O)(=O)c3ccc(NC(C)=O)cc3)CC2)cc1 | -5.2 | ? | -3.8% | -6.1 | ? | 3.2
O=C(CCc1ccccc1)Nc1cc(NC(=O)CCc2ccccc2)cc(C(=O)O)c1 | -3.9 | 10.6% | 1.8% | -1.8 | 10.8% | nt
COc1ccc(C2NC(=O)NC(C)=C2C(=O)OC2CCC(C)CC2)cc1 (centres undefined) | -7.2 | -7.2% | 1.7% | -0.8 | ? | 5.8
O=C(CCc1ccccc1)Nc1nncs1 | 11.5 | nt | -3.9% | 8.5 | 5.7% | nt
CCNS(=O)(=O)c1ccc(NC(=O)c2cccnc2)cc1 | -20.1 | 4.4% | 0.9% | 0.7 | 2.4% | nt
COc1ccccc1Nc1nn2c(=O)c3ccc(C(=O)N4CCC(C)CC4)cc3nc2s1 | -11.6 | 2.3% | 8.4% | -7.7 | ? | ?
C[C@@H](C(=O)Nc1ccc2ccccc2c1)[C@@H]1C[C@@]1(C)[C@@H](NC(=O)c1ccccc1)c1ccccc1 | 10.0 | -3.3% | 1.0% | 7.3 | 12.6µM* | 14.8 | Flu PR8 replic=8.66
O=S(=O)(O)c1cc(O)c2c(O)c(N=Nc3cccc4ccccc34)c(S(=O)(=O)O)cc2c1 | nt | nt | nt | nt | -0.3% | nt
CN(C)c1ccc(C(C(=O)NC2CCCC2)N(C(=O)c2csnn2)C2CC2)cc1 (centres undefined) | -6.9 | nt | -2.7% | -6.7 | 0.9% | nt
COc1ccc(S(=O)(=O)NCc2csc(C)n2)cc1OC | -6.0 | 1.2% | -4.7% | -2.2 | 0.7% | nt
O=C(COc1ccc(S(=O)(=O)N2CCCC2)cc1)NCc1cccnc1 | -1.8 | 7.6% | -0.1% | -4.4 | ? | 10.8
SMILES | Shiga toxin inh | Giardia FBPA inh | LmPK inh | Cycloheximide cs | NS1 inh | Flu NS1 inh | others
COc1ccc(C(=O)Nc2nc3c(s2)Cc2cc(OC)ccc2-3)cc1 | 32.0 | nt | -2.7% | 10.8 | 6.0% | nt
Cc1ccc(CC(=O)Nc2ccc(S(=O)(=O)N3CCOCC3)cc2)cc1 | -2.1 | 2.2% | 6.0% | -5.3 | ? | -26.8
O=Nc1c2ccc[nH]c-2c2ccc([N+](=O)[O-])cc12 | -8.1 | 5.0% | -1.3% | -2.6 | nt | nt
COc1ccc(C(=O)Nc2c(N)nc(SCC(=O)Nc3ccc(NC(C)=O)cc3)[nH]c2=O)cc1OC | -2.6 | nt | -5.0% | -0.6 | 22.4µM* | 21.1
c1nc(NC2CCCCCC2)c2[nH]cnc2n1 | 5.3 | -12.0% | -3.0% | 14.7 | 10µM* | -23.7
Cc1nn(-c2ccccc2)c(C)c1/C=N/NC(=O)c1cc(-c2cccs2)[nH]n1 | -8.8 | 4.1% | -1.6% | 5.4 | -42.8% | nt
Cc1nnc2n(-c3ccc(Cl)cc3)c(=O)c3c4c(sc3n12)CN(C)CC4 | -13.4 | -6.3% | -0.4% | -6.3 | -0.3% | nt
COc1ccc(NS(=O)(=O)c2ccc3nc(COc4cccc5ccccc45)[nH]c3c2)cc1 | 34.8 | -5.4% | 2.2% | 13.0 | 22.4µM* | 8.0
O=C(NNC1=Nc2ccccc2SC1)c1cccc([N+](=O)[O-])c1 | 14.4 | 12.0% | -11.2% | -0.4 | -2.6% | nt
O=C(NC1CC1)c1ccc(CS(=O)(=O)c2c(Cl)cccc2Cl)o1 | 27.5 | 1.2% | 2.4% | -2.1 | 4.47µM* | 6.3
CCCCCCCC/C=C\CCCCCCCC(=O)N[C@@H](CO)Cc1ccc(O)cc1 | nt | -8.9% | nt | nt | nt | nt
Cc1nc(Nc2nc(CSc3nc4ccccc4[nH]3)cc(=O)[nH]2)nc2ccccc12 | -15.6 | -4.3% | 1.5% | -4.7 | 14.1µM* | 13.2
Cc1nn(-c2ccccc2)c(N2CCCC2)c1/C=N/NC(=O)c1ccccc1O | 44.4 | 3.8% | -1.9% | 12.1 | -22.9% | nt
CC1CCCC(C)N1C(=O)COc1ccc(C(=O)Nc2ccccc2N2CCOCC2)cc1 (centres undefined) | -34.5 | 0.8% | 6.2% | -1.9 | nt | nt
Cc1c(Cl)cccc1NC(=O)CNC(=O)c1ccccc1F | 8.8 | 3.2% | -1.3% | -1.2 | -1.0% | nt
CCOc1ccccc1Oc1c(C)oc2c(CN3CCN(CCO)CC3)c(O)ccc2c1=O | 17.0 | 4.1% | 2.4% | 5.8 | 5.2% | nt
O=C(c1cc(NC(=O)C23CC4CC(CC(C4)C2)C3)cc(NC(=O)C23CC4CC(CC(C4)C2)C3)c1)N1CCCCC1 | 1.4 | 3.3% | -0.4% | -5.0 | 11.2µM* | 11.7
COc1ccc(C(=O)N2CCC[C@@]3(CCN(CC(C)C)C3)C2)cc1 | nt | -8.6% | nt | nt | nt | nt
